Data published in PubChem BioAssay.
Values without a mark were called inactive. Active and inactive are the calls of the source. No stated cut-off is given here; in the data, active means inhibition above about 25%; inactive means the rest.

Assay: repression of VP16-driven luciferase reporter – cell-based, luminescence, high throughput, counter-screen for SRC1 inhibitor project (AID 588824)
Conditions: cell-based VP16 transactivation luciferase luminescence; at 3.6 µM; stronger effect = higher value

Compound	inhibition
COc1ccc(-c2c[n+]3c(n2-c2ccccc2)SCC3)cc1	21%
CCOC(=O)C(=Cc1ccccc1)C(=O)c1ccccc1	28.7% (active)
CCC(=O)Oc1c(C(=O)CC)cc2c(C)cc(=O)oc2c1C	15.6%
CC(=O)N(C(C)=O)c1ncc2c([nH]c3ccccc32)c1C#N	26.8% (active)
CCOC(=O)C(=Cc1cc(=O)c(OC)co1)C(=O)OCC	53.4% (active)
COCC(C)n1c(C)cc(C(=O)COC(=O)c2cc(=O)[nH]c3ccccc23)c1C (stereo not given)	-32.1%
CCN(CC)c1ccc2cc(NC(=O)CCC(=O)O)c(=O)oc2c1	39.2% (active)
COc1cc(/C=C2\SC(N)=NC2=O)cc(OC)c1	18.9%
O=C(CCl)N1N=C(c2cccs2)CC1c1ccco1 (stereo not given)	17.4%
COc1ccc(OC)c(/C=C/c2ccnc3ccccc23)c1	53.7% (active)
CC12CCC(C(=O)N/N=C/c3ccc(O)cc3O)(OC1=O)C2(C)C (stereo not given)	6.4%
CCOc1ccc(-n2c(C)c(C(C)=O)c3cc(OC(C)=O)ccc32)cc1	47.6% (active)
COc1ccc(C(C(=O)NC2CCCCC2)N(C(=O)CCl)c2ccc(C)cc2)cc1 (stereo not given)	49.2% (active)
NC(=O)C(C(=O)/C=C/c1ccc(Cl)cc1)=C1SCCS1	33.8% (active)
Cc1sc2ncnc(N3CCC(C(=O)Nc4ccccc4C(C)(C)C)CC3)c2c1C	29.7% (active)
COc1ccc(C)cc1N=Nc1ccc(O)c2ncccc12	0.73%
Cn1c(CC(=O)Nc2ccc(Cl)c(Cl)c2)nnc1SCC(=O)N1CCN(c2ccccc2)CC1	9.79%
CCOC(=O)c1c(C)c2c(=O)[nH]cnc2n1-c1ccccc1	39.9% (active)
COc1ccc(-n2cnc3c(sc4nccc(N(C)C)c43)c2=O)cc1	11.8%
COc1ccc(-n2cc(-c3ccccc3)[n+]3c2CCCCC3)cc1	27.7% (active)

Compound	inhibition
COc1ccc(/C=C2\N=C(C(C)(C)C)OC2=O)c(OC)c1	3.16%
CN(CC1CCCO1)S(=O)(=O)c1ccc(C(=O)Nc2nc3cc4c(cc3s2)OCO4)cc1 (stereo not given)	39.8% (active)
CN1CC(=O)N2C(c3cccc([N+](=O)[O-])c3)c3[nH]c4ccccc4c3C[C@H]2C1=O (stereo not given in full)	34.5% (active)
N=c1c2c(-c3ccccc3)c(-c3ccccc3)n(Cc3ccccc3)c2ncn1CCCO	51% (active)
O=C(N/N=C/c1cc([N+](=O)[O-])ccc1O)c1cccc(N2CCCC2=O)c1	4.04%
CCc1ccc(-c2cc(C(F)(F)F)n3nc(C(=O)Nc4cnn(Cc5ccc(C)cc5)c4)cc3n2)s1	7.47%
c1ccc(CNc2c3ccccc3nc3ccccc23)cc1	54.9% (active)
Nc1nccc(-c2ccc(-n3cnc4ccccc43)cc2)n1	26.3% (active)
CN=C1S/C(=C\c2cc(C)n(-c3ccccc3F)c2C)C(=O)N1C	-68%
COC(CN(C(=O)CCl)C(C(=O)NC1CCCCC1)c1ccccc1C)OC (stereo not given)	25.1%
CCN1/C(=C/c2ccc3cc(C)cc(C)c3[n+]2CC)Sc2cc(C)ccc21	59.3% (active)
O=C(N/N=C/c1c(O)ccc2ccccc12)c1cccc(C(F)(F)F)c1	77.4% (active)
Cc1ccc(S(=O)(=O)N2CCOCC2)cc1NC(=O)CN1CCN(c2ccc(O)cc2)CC1	11.1%
CC1=C(C(=O)OCc2ccc3c(c2)OCO3)C(c2ccccc2)NC(=O)N1 (stereo not given)	61.8% (active)
Cc1nc2ccc(NC(=O)c3ccc(Cl)c(S(=O)(=O)N(C)c4ccccc4)c3)cc2s1	33.7% (active)
OCCNc1ncnc2ccc(Br)cc12	16.2%
Cc1nc(N)c(CC(Br)CBr)c(Cl)n1 (stereo not given)	28.9% (active)
Cc1ccc(C(=O)O/N=C(\N)c2ccccc2)c(Cl)c1	-64.6%
Cc1oc2c(Cl)c(Cl)c(O)c(CN(C)C)c2c1C(=O)c1ccc(Cl)cc1	33.1% (active)
COc1cccc(-c2ccc3ncnc(NCc4ccc5c(c4)OCO5)c3c2)c1	30% (active)
